Test results reported in PubChem BioAssay.
Inconclusive results are not listed. The source made the active and inactive calls.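 The calls were made as follows, unless noted: active = compounds that lower survival of HCT116 colon cancer cells in the luminescence readout, no numeric limit stated; inactive = the rest.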

Legend:
[1] = stimulators of nuclear beta-catenin in C2C12, primary screen, imaging, WNT3A-conditioned medium, mouse C2C12, NPC library (AID 1117326; in the data active = nuclear beta-catenin stimulation mostly above about 4.2%, no sharp cut-off; inactive = mostly below about 10%; also: reference of the scale not given here); settings: stronger effect = higher value
[2] = stimulators of insulin release from INS-1E, primary screen, cell-based, 5 mM glucose, NPC library (AID 1117329;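 active = compound raises insulin release from rat beta cells at 5 mM glucose, no numeric limit stated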; also: reference of the scale not given here); settings: rat INS-1E insulin secretion, at 10 µM, stronger effect = higher value
[3] = growth inhibition of GSK3B-pretreated HCT116 cells – cell-based, CellTiter-Glo, 0.2 to 20 µM (AID 1117336;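 active = compounds lowering colon cancer cell viability after pretreatment blocking the GSK3B kinase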); settings: HCT116 viability after GSK3B inhibitor, at 20 µM, stronger effect = higher value
[4] = inhibition of endothelial tube formation, primary screen, imaging, VEGF stimulated, CD31 staining, tube area, NPC library (AID 1117340;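 active = compound that reduces growth-factor-driven endothelial tube area in a mixed cell culture, no cutoff stated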); settings: VEGF-stimulated ADSC/ECFC co-culture, at 10 µM, stronger effect = higher value
[5] = glucagon-like peptide 1 release enhancers, primary assay, NCI-H716 cell line, NPC library (AID 1117341;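 active = compound raises GLP1 secretion from the human gut endocrine cells, with no numeric limit stated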; also: reference of the scale not given here); settings: NCI-H716 cells, at 10 µM, stronger effect = higher value
[6] = HCT116 colon cancer cell growth inhibition, primary screen, CellTiter-Glo luminescence, NPC library (AID 1117342); settings: at 20 µM (top of the series)
[7] = CellTiter-Glo luminescent readout of SW480 viability loss, NPC library primary (AID 1117343;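 active = compounds that lower viability of the colon cancer cells in the luminescence readout, with no numeric limit stated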); settings: CellTiter-Glo luminescence; at 20 µM (top of the series) unless noted
[8] = decreased DLD-1 cellular survival, CellTiter-Glo luminescent readout, NPC compound collection, primary HTS (AID 1117346;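 active = compounds that lower survival of DLD-1 colon cancer cells in the luminescence readout, no cutoff given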); settings: DLD-1 viability, CellTiter-Glo luminescence; at 20 µM (top of the series)
[9] = growth inhibition of DIPG glioma cells, dose response, cell-based, SU-DIPG-XVII, MIPE5.0, CellTiter-Glo, qHTS (AID 1347060; cut-off not given, nearly all actives have AC50 up to about 26 µM;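 as to AC50: cells exposed to compound for 48 hours before viability readout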); settings: SU-DIPG-XVII viability, CellTiter-Glo ATP luminescence
[10] = growth inhibition of DIPG glioma cells, dose response, cell-based, SU-DIPG-XIII, MIPE4.0, CellTiter-Glo, qHTS (AID 1347061; cut-off not given, nearly all actives have AC50 up to about 37 µM;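 also: cells exposed to compound for 48 hours before readout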); settings: SU-DIPG-XIII viability, CellTiter-Glo ATP luminescence
[11] = SU-DIPG-VI glioma cell viability, MIPE4.0 library, CellTiter-Glo luminescence, qHTS (AID 1347066; cut-off not given, nearly all actives have AC50 up to about 30 µM;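 also: cells exposed to compound for 48 hours before readout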); settings: CellTiter-Glo ATP luminescence
[12] = SU-DIPG-XXV glioma cell viability, MIPE5.0 library, qHTS (AID 1347068; cut-off not given, nearly all actives have IC50 up to about 30 µM;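 as to IC50: cells exposed to compound for 48 hours before viability readout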)
[13] = sensitizers of A549 cells to miR-34 induction, primary screen, imaging, A549 dox-inducible miR-34, nuclei and caspase counts (AID 1347080;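 active = compounds whose cell count with miR-34 switched on is under 0.7 times the count with it off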); settings: A549 miR-34 inducible, Hoechst nuclei count, 48 h
[14] = survival rescue of mitochondrial mutant cells in low glucose, primary screen, MELAS cybrids, Rieske KO mouse fibroblasts, CellTiter-Glo (AID 1508586;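 active = mean z-score across replicates of 1.96 or higher in either the MELAS or the Rieske mutant cell line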;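 also: z relative to plate mean and SD of compound and empty wells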)
[15] = test system: Aerobactin synthetase IucA (Klebsiella pneumoniae); test: IucA aerobactin synthetase inhibitors, biochemical, Tocris library, absorbance (AID 1345561; call rule not given here;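 also: 100% = enzyme without compound and 0% = no enzyme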); settings: purified IucA enzyme assay, absorbance (OD) read-out; stronger effect = lower value;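 tested at 8 µM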
[16] = viability rescue of complex I mutant cybrids, primary screen, cell-based, galactose medium, ATP luminescence (AID 1645843;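 active = z-score of at least 1.8 in each of two replicates, scored against plate mean and spread of sample wells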;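 also: positive z means more ATP and so rescue of galactose-driven cybrid death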); settings: complex I mutant cybrid cells, 72 h, stronger effect = higher value
[17] = biological target: NAD(+) hydrolase SARM1 (Homo sapiens) (UniProt Q6SZW1); test: SARM1 TIR NADase inhibitors, cell lysate, NAD-Glo luminescence (AID 1508614;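 active = compound whose remaining NAD level is above about 45 nM, limit read from the data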;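 also: higher remaining NAD means stronger inhibition of SARM1 NADase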); settings: SAM-TIR HEK293T lysate NADase, at 1 µM, stronger effect = higher value
Chain of NAD(+) hydrolase SARM1 (Homo sapiens) (Q6SZW1 whole entry, looked up): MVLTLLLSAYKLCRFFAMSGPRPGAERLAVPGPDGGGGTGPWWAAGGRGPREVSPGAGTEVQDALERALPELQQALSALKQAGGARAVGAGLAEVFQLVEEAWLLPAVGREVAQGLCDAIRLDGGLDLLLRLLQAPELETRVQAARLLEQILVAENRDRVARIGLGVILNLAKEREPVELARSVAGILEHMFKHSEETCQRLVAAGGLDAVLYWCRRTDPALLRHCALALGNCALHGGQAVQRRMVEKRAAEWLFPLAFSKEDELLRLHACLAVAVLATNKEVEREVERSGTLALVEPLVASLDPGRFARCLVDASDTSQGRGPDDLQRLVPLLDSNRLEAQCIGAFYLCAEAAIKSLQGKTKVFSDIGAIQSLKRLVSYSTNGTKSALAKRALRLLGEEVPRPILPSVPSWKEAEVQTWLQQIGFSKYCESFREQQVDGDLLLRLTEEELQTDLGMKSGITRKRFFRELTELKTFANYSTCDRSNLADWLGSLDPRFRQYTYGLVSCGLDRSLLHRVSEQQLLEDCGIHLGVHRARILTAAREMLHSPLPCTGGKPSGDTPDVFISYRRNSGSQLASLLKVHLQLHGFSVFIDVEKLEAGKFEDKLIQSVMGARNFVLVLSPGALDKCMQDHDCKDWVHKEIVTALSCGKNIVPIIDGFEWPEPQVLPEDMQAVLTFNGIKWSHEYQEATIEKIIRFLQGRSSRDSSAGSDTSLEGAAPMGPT

[18] = stronger effect = lower value, cell number ratio, induced over uninduced
[19] = measured here: relative caspase fold change +Dox/-Dox
[20] = measured here: total cells with miR-34 induction, stronger effect = lower value
[21] = measured here: total cells without miR-34 induction
[22] = MELAS cybrid survival, CellTiter-Glo 48 h, stronger effect = higher value
[23] = Rieske KO mouse fibroblast survival, CellTiter-Glo 72 h

Structure (SMILES): C[C@@H](NCCCc1cccc(C(F)(F)F)c1)c1cccc2ccccc12
- nuclear beta-catenin stimulation ([1]; at 10 µM): 35.9% (inactive)
- nuclear beta-catenin stimulation ([1]; stimulation, at 2 µM): -0.4%
- insulin secretion stimulation [2]: 0.2% (inactive)
- viability decrease [3]: 101% (active)
- tube area decrease [4]: 99.6% (active)
- GLP1 secretion stimulation [5]: 20.5% (active)
- inhibition of viability [6]: 102% (active)
- viability decrease (inhibition) [7]: 123% (active)
- viability decrease (inhibition) [8]: 104% (active)
- AC50 [9]: 16.6 µM (active)
- outcome [10]: inactive
- outcome [11]: inactive
- IC50 [12]: 20.9 µM (active)
- fold change [13, 18]: 0.971 (inactive)
- fold change [13, 19]: 0.761
- cell count [13, 20]: 5970
- cell count [13, 21]: 6150
- z-score [14, 22]: -0.442 (inactive)
- z-score [14, 23]: 0.442

Structure (SMILES): NCCNC(=O)c1ccc(Cl)cn1
- nuclear beta-catenin stimulation ([1]; at 10 µM): 1.5% (inactive)
- nuclear beta-catenin stimulation ([1]; stimulation, at 2 µM): 0.2%
- insulin secretion stimulation [2]: -1.7% (inactive)
- viability decrease [3]: -5.05% (inactive)
- tube area decrease [4]: -14.8% (inactive)
- GLP1 secretion stimulation [5]: -1.7% (inactive)
- inhibition of viability [6]: -6.5% (inactive)
- viability decrease (inhibition) [7]: 16.3% (inactive)
- viability decrease (inhibition) [8]: -10.3% (inactive)
- remaining activity [15]: 98% (inactive)
- fold change [13, 18]: 0.873 (inactive)
- fold change [13, 19]: 1.55
- cell count [13, 20]: 8230
- cell count [13, 21]: 9430
- z-score [16]: 0.045 (inactive)

Structure (SMILES): CCOC(=O)[C@H](CCc1ccccc1)N[C@@H](C)C(=O)N1Cc2cc(OC)c(OC)cc2C[C@H]1C(=O)O
- nuclear beta-catenin stimulation ([1]; at 10 µM): -0.5% (inactive)
- nuclear beta-catenin stimulation ([1]; stimulation, at 2 µM): 1.6%
- insulin secretion stimulation [2]: 0.3% (inactive)
- viability decrease [3]: -1.4% (inactive)
- tube area decrease [4]: 78.4% (active)
- GLP1 secretion stimulation [5]: 0.3% (inactive)
- inhibition of viability [6]: 6.7% (inactive)
- viability decrease (inhibition) [7]: -2.3% (inactive)
- viability decrease (inhibition) [8]: 3.7% (inactive)
- remaining activity [15]: 110% (inactive)
- fold change [13, 18]: 0.937 (inactive)
- fold change [13, 19]: 1.79
- cell count [13, 20]: 7700
- cell count [13, 21]: 8220
- z-score [16]: -0.04 (inactive)

Structure (SMILES): CCCCCCCCCCCCCCCC(=O)NCCO
- nuclear beta-catenin stimulation ([1]; at 10 µM): 2.2% (inactive)
- nuclear beta-catenin stimulation ([1]; stimulation, at 2 µM): 8.9%
- insulin secretion stimulation [2]: 4.7% (inactive)
- viability decrease [3]: -7.4% (inactive)
- tube area decrease [4]: -5.7% (inactive)
- GLP1 secretion stimulation [5]: -1.8% (inactive)
- inhibition of viability [6]: 1.3% (inactive)
- viability decrease (inhibition) [7]: -42.2% (inactive)
- viability decrease (inhibition) [8]: -11.2% (inactive)
- remaining activity [15]: 113% (inactive)
- remaining NAD [17]: 10 nM (inactive)
- z-score [16]: 0.05 (inactive)

Structure (SMILES): O=S1(=O)c2cccc3cccc(c23)N1CCCN1CCN(c2ccc(F)cc2)CC1
- nuclear beta-catenin stimulation ([1]; at 10 µM): 1.8% (inactive)
- nuclear beta-catenin stimulation ([1]; stimulation, at 2 µM): 17.7%
- insulin secretion stimulation [2]: 3.4% (inactive)
- viability decrease [3]: 74.5% (active)
- tube area decrease [4]: -3% (inactive)
- GLP1 secretion stimulation [5]: 0.3% (inactive)
- inhibition of viability [6]: 104% (active)
- viability decrease (inhibition) [7]: 136% (active)
- viability decrease (inhibition) [8]: 84.5% (active)
- remaining activity [15]: 92.7% (inactive)
- fold change [13, 18]: 0.902 (inactive)
- fold change [13, 19]: 1.69
- cell count [13, 20]: 7340
- cell count [13, 21]: 8140
- z-score [16]: -0.675 (inactive)

Structure (SMILES): CC(C)C[C@H](NC(=O)[C@H](CCc1ccccc1)NC(=O)CN1CCOCC1)C(=O)N[C@@H](Cc1ccccc1)C(=O)N[C@@H](CC(C)C)C(=O)[C@@]1(C)CO1
- nuclear beta-catenin stimulation ([1]; at 10 µM): 106% (active)
- nuclear beta-catenin stimulation ([1]; stimulation, at 2 µM): 129%
- insulin secretion stimulation [2]: 6.05% (inactive)
- viability decrease [3]: 117% (active)
- tube area decrease [4]: 110% (active)
- GLP1 secretion stimulation [5]: 5.2% (inactive)
- inhibition of viability [6]: 124% (active)
- viability decrease (inhibition) [7]: 150% (active)
- viability decrease (inhibition) [8]: 101% (active)
- AC50 [9]: 0.0148 µM (active)
- AC50 [11]: 0.0935 µM (active)
- IC50 [12]: 0.0934 µM (active)

Structure (SMILES): N#Cc1c(N(CC(=O)O)CC(=O)O)sc(C(=O)O)c1CC(=O)O
- nuclear beta-catenin stimulation ([1]; at 10 µM): -1.5% (inactive)
- nuclear beta-catenin stimulation ([1]; stimulation, at 2 µM): -0.9%
- insulin secretion stimulation [2]: 4.8% (inactive)
- viability decrease [3]: -2.4% (inactive)
- tube area decrease [4]: 0% (inactive)
- GLP1 secretion stimulation [5]: -1.7% (inactive)
- inhibition of viability [6]: -4% (inactive)
- viability decrease (inhibition) [7]: -7.1% (inactive)
- viability decrease (inhibition) [8]: -13.8% (inactive)
- outcome [9]: inactive
- outcome [10]: inactive
- outcome [11]: inactive
- outcome [12]: inactive

Structure (SMILES): CCOC(=O)c1ccc(C#Cc2ccc3c(c2)C(C)(C)CCS3)nc1
- nuclear beta-catenin stimulation ([1]; at 10 µM): 6% (inactive)
- nuclear beta-catenin stimulation ([1]; stimulation, at 2 µM): 4.9%
- insulin secretion stimulation [2]: -1.4% (inactive)
- viability decrease [3]: 91.1% (active)
- tube area decrease [4]: -6% (inactive)
- GLP1 secretion stimulation [5]: -0.3% (inactive)
- inhibition of viability [6]: 98.6% (active)
- viability decrease (inhibition) [7]: 126% (active)
- viability decrease (inhibition) [8]: 98.1% (active)
- AC50 [9]: 26.3 µM (active)
- outcome [11]: inactive
- outcome [12]: inactive
- fold change [13, 18]: 0.864 (inactive)
- fold change [13, 19]: 0.957
- cell count [13, 20]: 7750
- cell count [13, 21]: 8970
- z-score [14, 22]: 0.367 (inactive)
- z-score [14, 23]: 0.684
